IEC-6 cytotox: IEC-6 cytotoxicity, counter-screen for KLF5 inhibitors; luminescence viability; inhibition, % at 5 µM; hit rate 0.78% among 290,000; AID 1825
APP 5UTR inh: APP translation inhibition | hit rate 0.82% among 190,000 | SH-SY5Y APP 5'UTR-luciferase reporter, luminescence | inhibition, % at 2 µM | AID 1285;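 active means inhibition above a set limit, derived from the sample mean plus 3 SD, cut at about 45% in these data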
aSyn UTR inh: 5' untranslated region of α-synuclein, MLPCN primary screen | alpha-synuclein 5'UTR reporter, inhibitor activity | inhibition, % (tested at 7.5 µM) | hit rate 0.82% among 300,000 | AID 1813; in the data active means inhibition above about 60%;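 further: H4 neuroglioblastoma cells stably carrying SNCA 5'UTR luciferase fusion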
BaF3 parental: counter-screen for JAK2V617F inhibitors: parental Ba/F3 viability inhibitors; CellTiter-Glo ATP luminescence; inhibition, % at 5.6 µM; hit rate 1.1% among 220,000;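 active means inhibition above a per-campaign cutoff, the mean inhibition of all tested compounds plus 3 SD, cut at about 27% in these data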
KLF5 inhibitor: inhibitors of KLF5 expression; DLD-1 KLF5 promoter-luciferase reporter, luminescence; inhibition, % at 5 µM; hit rate 0.23% among 290,000;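 active means inhibition above a per-plate limit of that plate's mean compound inhibition plus 3 SD, cut at about 60% in these data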;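 further: higher means less KLF5 promoter-driven luciferase light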
Ba/F3 V617F tox: reduce viability of Ba/F3 cells dependent on JAK2V617F; inhibition, % at 5.6 µM; AID 1446; Ba/F3 EpoR-JAK2V617F viability, ATP luminescence; hit rate 1.1% among 220,000;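 active means inhibition above the campaign mean plus 3 SD over all tested compounds, cut at about 24% in these data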;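 further: cytokine-independent growth of Ba/F3 cells driven by EpoR plus mutant JAK2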
IEC-6 cytotox cf: IEC-6 cytotoxicity, confirmation assay; shares compounds with IEC-6 cytotox; IEC-6 rat intestinal epithelial viability, luminescence; inhibition, % at 5 µM; hit rate 63% among 1,900
Numbers stand for hits; 0 = inactive; - = no result given. Rows were chosen to be rich in hits. Some 2.1% of all compounds tested hit in one or more screens of this group. Unless noted, no stated cut-off is given here; in the data, active means inhibition above about 22%; inactive means the rest.

SMILES	IEC-6 cytotox	APP 5UTR inh	aSyn UTR inh	BaF3 parental	KLF5 inhibitor	Ba/F3 V617F tox	IEC-6 cytotox cf
O=C(Cc1ccc(Cl)cc1)NCCCNC(=O)c1cccnc1	0	-	0	-	0	-	-
CCn1c(SCC(=O)Nc2cccc(C)c2)nc2ccccc2c1=O	22	-	0	-	0	-	0
CCN1CCN(Cc2ccc(NC(=O)c3ccc(C)c(NC(=O)C(=O)c4c[nH]c5ccccc45)c3)cc2C(F)(F)F)CC1	55	-	112	-	0	-	0
CC(C)n1c(-c2ccc(N(C)C)cc2)nc2ccccc21	0	0	-	0	0	0	-
CCc1c(C(=O)NC2CCCc3ccccc32)[nH]c(C)c1C(C)=O (configuration not stated)	46.7	-	64.2	-	0	-	0
O=C(c1ccccc1-c1ccccc1)N1CCN(c2ccccn2)CC1	34	46	0	55	0	75	39
Cc1ccc(N(C)S(=O)(=O)c2ccc(-c3cnc(C4CC4)o3)cc2)cc1	76	-	84	-	0	-	55
COc1ccccc1/C=N/Nc1nncc2ccccc12	0	0	0	0	0	0	-
COc1cccc(-n2nc(C#N)c(Cl)cc2=O)c1	28	91	0	0	0	0	29
C=CCOc1ccc2nc(NC(=O)OC)[nH]c2c1	81.5	-	65.9	78.9	0	78.5	52.6
Cc1ccc2sc(N(CCCN(C)C)C(=O)CCS(=O)(=O)c3ccccc3)nc2c1C	24	-	0	-	0	-	0
Cc1ccc(OCC(=O)N/N=C/c2cccc3cccnc23)cc1	0	-	0	-	0	-	-
Cc1ccc(C(=O)NCC(=O)NCCCc2ccccc2)cc1	0	-	0	-	0	-	-
CN(C)c1cccc(/C=C(\C#N)c2ccccc2)c1	77	-	0	76	0	81	56
OC(COCc1ccco1)CN1CCN(C(c2ccccc2)c2ccccc2)CC1 (configuration not stated)	0	0	0	0	0	0	-
N=c1c(C(=O)NCC2CCCO2)cc2c(=O)n3ccccc3nc2n1Cc1ccccc1 (configuration not stated)	0	-	0	-	0	-	-
Cc1ccc(NC(=O)c2ccccc2)cc1	0	0	0	0	0	0	-
C=C(C)COc1ccc(-c2[nH]ncc2-c2ccc(OC)c(OC)c2)c(O)c1	62	91	0	66	0	81	57
C=C1CCN(c2ccc(C(=O)NCc3ccc(OC)cc3)cc2[N+](=O)[O-])CC1	-	-	0	-	-	-	-
Cc1nc2ncccn2c1-c1csc(Nc2ccc(O)cc2)n1	25	0	0	77	0	82	0
CC(=O)c1c(C)[nH]c(C(=O)Nc2cc(C)cc(C)c2)c1C	0	0	0	0	0	0	-
C=CCNc1nc2c(c(=O)[nH]c(=O)n2C)n1CC(O)COc1ccc2ccccc2c1 (configuration not stated)	0	-	0	-	0	-	-
CC(C)C(=O)N1CCN(c2ccccc2NC(=O)c2ccc([N+](=O)[O-])o2)CC1	26	-	0	-	0	-	23
NNC(=O)c1[nH]c2ccc([N+](=O)[O-])cc2c1-c1ccccc1	91	-	0	-	0	-	0
CCN1C(=O)C(O)(C2COC(C)(C)CC2=O)c2cc(Br)ccc21 (configuration not stated)	84	0	0	33	0	0	0
SMILES	IEC-6 cytotox	APP 5UTR inh	aSyn UTR inh	BaF3 parental	KLF5 inhibitor	Ba/F3 V617F tox	IEC-6 cytotox cf
NC(=O)COC(=O)c1ccccc1Nc1ccc(SC(F)F)cc1	0	0	0	0	0	0	-
O=[N+]([O-])c1ccc(S(=O)(=O)c2ccccc2)nc1	101	-	0	-	0	-	85
CCCC(C)c1nnc(NC(=O)c2cc(C(=O)OC)cc([N+](=O)[O-])c2)s1 (configuration not stated)	0	0	0	0	0	0	-
O=C(c1ccc(CS(=O)c2ccccc2Cl)o1)N1CCN(c2ccccn2)CC1 (configuration not stated)	56	-	0	-	0	-	45
CC(C)NCC(O)Cn1c2c(c3ccccc31)CCc1c-2cnn1-c1ccccc1 (configuration not stated)	75	87	108	79	0	88	73
Cc1ccc2nc(SCC(=O)Nc3cc(C)on3)nc(=O)n2c1	-	-	0	-	-	-	-
CCc1nnc(NC(=O)c2cc(Cl)ccn2)s1	31	-	0	-	0	-	0
CN(CC(=O)Nc1ccc(F)c(F)c1F)C(=O)CCCSc1nc2ccccc2[nH]1	-	-	0	-	-	-	-
CCOc1ccc(N(Cc2cc3ccc(C)cc3[nH]c2=O)S(=O)(=O)c2ccccc2)cc1	22	-	0	-	0	-	0
CCCC(=O)N1CCN(c2ccc(NC(=O)c3ccc([N+](=O)[O-])o3)cc2)CC1	90.5	70.1	0	45.0	0	90.2	44.8
C/C(=N\NC(=O)c1cc(-c2cccc(OC(C)C)c2)nc2ccccc12)c1cccnc1	0	-	0	-	0	-	-
Cc1ccccc1-c1noc(C(C)NC(=O)c2ccco2)n1 (configuration not stated)	0	-	0	-	0	-	-
Cc1ccc(S(=O)(=O)c2ccc([N+](=O)[O-])cn2)cc1	101	-	0	-	0	-	0
Cc1ccc(S(=O)(=O)Nc2cccc3cccnc23)c([N+](=O)[O-])c1	66.1	-	70.9	-	0	-	47.3
CCC(=O)N1CCN(c2ccccc2NC(=O)c2ccc([N+](=O)[O-])o2)CC1	38	-	0	-	0	-	0
CC(C)N1CCC(=NNc2ccc(S(=O)(=O)N3CCOCC3)cc2[N+](=O)[O-])CC1	0	0	0	0	0	0	-
CCC(C)NCCOCCOc1ccc(Cl)c2ccccc12 (configuration not stated)	34	0	0	0	0	0	0
COc1ccccc1C(=O)Nc1nnc(CCc2ccccc2)s1	44	-	0	-	0	-	56
Cc1ccc(N2NC(C)(c3cccs3)NC2=S)cc1 (configuration not stated)	0	0	0	0	0	0	-
COc1ccc(/C=N/n2cncn2)cc1Cn1nc(C)c([N+](=O)[O-])c1C	0	-	0	0	0	0	-
Cc1c(C(=O)OCC(C)C)[nH]c2c1C(=O)CC(c1ccco1)C2 (configuration not stated)	81	96	70	76	0	79	57
CS(=O)(=O)N1CCN(c2ccc(NC(=O)c3ccc([N+](=O)[O-])o3)cc2)CC1	24.6	65.6	72.2	0	0	0	56.3
CCN1CCc2c(sc(NC(=O)c3cc4ccccc4cc3OC)c2C(N)=O)C1	27	-	0	-	0	-	0
C/C(=N\NC(=O)COc1ccccc1-c1ccccc1)c1ccc(O)cc1O	74	-	0	0	0	0	42
COc1ccc(N(CC(=O)Nc2ccccc2OC)S(=O)(=O)c2ccc(NC(C)=O)cc2)cc1	38	-	0	-	0	-	32
CCOc1ccc(-c2cc(C(=O)N3CCN(C)CC3)c3ccccc3n2)cc1	0	0	0	0	0	0	-
Cc1ccc(-n2nc3c(c2NC(=O)C(C)C)CS(=O)(=O)C3)c(C)c1	0	-	0	-	0	-	-
Cc1nn(-c2ccc(N3CCOCC3)nn2)c(C)c1CCC(=O)NCc1ccccc1	0	-	0	-	0	-	-
Cc1ccc(OCC(=O)Nc2sc3c(c2C#N)CC(C)(C)NC3(C)C)cc1	0	0	0	0	0	0	-
COc1ccc(S(=O)(=O)N2N=C(C)Oc3ccccc3C2=O)cc1	68	85	0	76	0	86	45

Screening results as filed in PubChem BioAssay.
